In all, about 220,000 compounds went through this assay and about 2,000 (0.91%) were called active. Another 2% or so got no clear call; they are omitted. These entries were drawn from the full list. Entries with a potency or affinity are not part of this list. A number with no mark means an inactive call. Rule as the data show it: inconclusive = inhibition above about 80% without an active follow-up result; inactive = below that; test concentration not stated here.
Assay: M. tuberculosis H37Rv growth inhibitors, H37Rv strain (AID 1626);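 also: bacteria incubated seven days before Alamar blue readout; 0% = bacteria only wells and 100% = bacteria with antibiotic wells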
Conditions: hits give high values, concentration not given here

With `Cc1ccc(-c2nn(-c3ccccc3)cc2CSC(=N)N)cc1` as the compound, how does the inhibition read?
Its inhibition is 50.3%.

With `COc1ccc(-c2nn(-c3ccccc3)cc2CO)cc1` as the compound, how does the inhibition read?
Its inhibition is 5.02%.

Which inhibition does the source give for `OCc1cn(-c2ccccc2)nc1-c1ccc(-c2nn(-c3ccccc3)cc2CO)cc1` here?
Its inhibition is -1.67%.

With `Cc1cc(C)c(NC(N)=S)c(C)c1` as the compound, how does the inhibition read?
Its inhibition is 5.56%.

For `O=C(Nc1ccc2c(c1)Cc1ccccc1-2)c1cc2ccccc2o1`, which inhibition is on record?
Its inhibition is 34.9%.

For `CCOC(=O)/C(C(C)=O)=C1/OC(=O)c2ccccc21`, which inhibition is on record?
Its inhibition is 2.35%.

Which inhibition does the source give for `COc1ccc(N2CCN(S(=O)(=O)c3ccc(OC)cc3)CC2)cc1` here?
The inhibition was 6.85%.

Which inhibition does the source give for `O=C(Nc1ccc(F)cc1F)C1(c2cccs2)CCOCC1` here?
Its inhibition is 4.02%.

With `CCOC(=O)c1c(NC(=O)CCc2ccc(CC)o2)sc(C)c1C` as the compound, how does the inhibition read?
The inhibition was -6.75%.

With `CCc1ccc(CCC(=O)Nc2ccc(C)cc2C)o1` as the compound, how does the inhibition read?
The inhibition was 12.7%.

With `O=C(CCC1COc2ccccc2O1)Nc1cccnc1` (stereo not given) as the compound, how does the inhibition read?
The inhibition was -8.19%.

For `Cc1cc(C)nc(NS(=O)(=O)c2ccc(NC(=O)CCC3COc4ccccc4O3)cc2)n1` (stereo not given), which inhibition is on record?
Its inhibition is 0.51%.

For `CCc1ccc(CCC(=O)Nc2ccc(C(C)=O)cc2)o1`, which inhibition is on record?
The inhibition was 7.37%.

For `COC(=O)CCC(=O)Nc1ccc(OC)cc1`, which inhibition is on record?
Its inhibition is 1.4%.

With `CCc1ccc(CCC(=O)Nc2ccc(S(N)(=O)=O)cc2)o1` as the compound, how does the inhibition read?
The inhibition was 1.79%.

With `Cc1ccc(NC(=O)CCSCCC(=O)Nc2ccc(C)c(C)c2)cc1C` as the compound, how does the inhibition read?
Its inhibition is 7.02%.

Which inhibition does the source give for `O=[N+]([O-])c1ccc(C2CCCC/C2=N/OCc2ccccc2F)c([N+](=O)[O-])c1` (stereo not given) here?
The inhibition was 0.93%.

With `CC1CC(=O)c2cnc(Nc3cccc(C(F)(F)F)c3)nc2C1` (stereo not given) as the compound, how does the inhibition read?
Its inhibition is 2.97%.

Which inhibition does the source give for `O=C(Cn1nc(-c2ccccc2)c2ccccc2c1=O)NCC1CCCO1` (stereo not given) here?
Its inhibition is 8.76%.

For `Cc1ccc(-n2c(C)cc3c2CCCC3=O)cc1`, which inhibition is on record?
Its inhibition is -0.32%.

Which inhibition does the source give for `COC(=O)c1ccc(C(C(=O)NC2CCCCC2)N(C(=O)Cc2cccs2)C2CC2)cc1` (stereo not given) here?
Its inhibition is -2.62%.

Which inhibition does the source give for `COc1ccc(CCNC(=O)C2CCN(c3ccc(N4CCOCC4)nn3)CC2)c(OC)c1` here?
Its inhibition is 6.05%.

With `c1cnc2nc(-c3ccc4c(c3)OCO4)cn2c1` as the compound, how does the inhibition read?
The inhibition was -8.76%.

For `COc1ccc(-c2nc3ncccn3c2Br)cc1`, which inhibition is on record?
Its inhibition is -1.31%.

With `CC(NC(=O)COC(=O)Cc1ccsc1)c1ccccc1` (stereo not given) as the compound, how does the inhibition read?
Its inhibition is -0.56%.

With `O=C(NCc1ccccc1)N(Cc1cc2cc3c(cc2[nH]c1=O)OCCO3)CC1CCCO1` (stereo not given) as the compound, how does the inhibition read?
Its inhibition is -1.33%.

With `CC1CCN(Cc2c(C#N)c3ccccc3n2C)CC1` as the compound, how does the inhibition read?
The inhibition was -4.52%.

With `Cc1nc(Nc2c(Cl)cccc2Cl)sc1C(=O)Nc1ccccc1` as the compound, how does the inhibition read?
The inhibition was 10.3%.

Which inhibition does the source give for `Cc1nc(Nc2ccccc2)sc1C(=O)Nc1ccccc1` here?
Its inhibition is 21.1%.

Which inhibition does the source give for `O=C(OCC(=O)c1ccc[nH]1)c1ccc(S(=O)(=O)N2CCCCC2)cc1` here?
The inhibition was -10.2%.

Which inhibition does the source give for `S=c1[nH]nc(COc2ccccc2)n1/N=C/C=C/c1ccccc1` here?
Its inhibition is 12.1%.

For `CCN(CC)C(=O)N1CCN(S(=O)(=O)c2ccc(C)cc2)CC1`, which inhibition is on record?
The inhibition was -9.01%.

With `O=C(COc1ccccc1)Nn1c(-c2ccccc2)nc2ccccc2c1=O` as the compound, how does the inhibition read?
The inhibition was -3.31%.

Which inhibition does the source give for `O=C(N/N=C/c1ccncc1)c1ccc(NS(=O)(=O)c2cccs2)cc1` here?
The inhibition was -0.88%.

Which inhibition does the source give for `c1ccc(N2CCN(c3cnc4ccccc4n3)CC2)cc1` here?
Its inhibition is 5.67%.

For `COc1ccc(N2CCN(c3cnc4ccccc4n3)CC2)cc1`, which inhibition is on record?
Its inhibition is -9.34%.

Which inhibition does the source give for `CC(C)C(NS(=O)(=O)c1cccc2nsnc12)C(=O)NCCC1=CCCCC1` (stereo not given) here?
Its inhibition is -3.27%.

For `Cc1cc(O)c(C(C[N+](=O)[O-])c2ccc(Cl)cc2Cl)c(=O)o1` (stereo not given), which inhibition is on record?
Its inhibition is 2.19%.

For `Cc1cc(O)c(C(C[N+](=O)[O-])c2ccc(Cl)cc2)c(=O)o1` (stereo not given), which inhibition is on record?
The inhibition was 6.11%.

Which inhibition does the source give for `Cc1[nH]c2ccccc2c1C(C[N+](=O)[O-])c1cccc(O)c1` (stereo not given) here?
The inhibition was 6.89%.

For `Cc1[nH]n(-c2ccccc2)c(=O)c1C(C[N+](=O)[O-])c1ccccc1Cl` (stereo not given), which inhibition is on record?
Its inhibition is 3.54%.

With `O=c1[nH][nH]c(-c2ccccc2O)c1C(C[N+](=O)[O-])c1ccccc1` (stereo not given) as the compound, how does the inhibition read?
The inhibition was 6.94%.

Which inhibition does the source give for `Cc1ccc(C(C[N+](=O)[O-])c2c(-c3ccccc3O)[nH][nH]c2=O)cc1` (stereo not given) here?
The inhibition was 4.79%.

Which inhibition does the source give for `O=C(Nc1ccccc1)c1ccc(NCc2cccnc2)c(S(=O)(=O)N2CCOCC2)c1` here?
The inhibition was 1.54%.

Which inhibition does the source give for `COc1cc(-c2nc3n(n2)C(c2ccncc2)C(C(N)=O)=C(C)N3)cc(OC)c1OC` (stereo not given) here?
Its inhibition is -5.67%.

Which inhibition does the source give for `COc1cccc(C2=CC(c3cccc(OC)c3OC)n3nnnc3N2)c1` (stereo not given) here?
Its inhibition is -6.61%.

Which inhibition does the source give for `O=C(COC(=O)c1cc(S(=O)(=O)N2CCCC2)ccc1O)Nc1ccc(S(=O)(=O)N2CCOCC2)cc1` here?
Its inhibition is 1.29%.

For `CN1CCC(N(C)C(=O)c2cc(=O)c3ccccc3o2)CC1`, which inhibition is on record?
Its inhibition is 18.1%.

With `CCOC(=O)c1sc2nc(CSc3ccccc3)nc(NCCN(C)C)c2c1C` as the compound, how does the inhibition read?
The inhibition was -5.4%.

Which inhibition does the source give for `Cc1sc2nc(CSc3ccccc3)nc(N3CCN(C)CC3)c2c1C` here?
Its inhibition is 0.24%.
